Screening results deposited in PubChem by several laboratories.
ADAM10 inh – inhibits human ADAM10 | O14672 | recombinant ADAM10, EDANS/DABCYL FRET peptide cleavage, 3 h | inhibition, % at 7 µM | hit rate 0.62% among 370,000 | AID 720582;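 active = inhibition above a per-campaign cutoff equal to the mean of compounds falling between control-based bounds plus 3 SD, cut at about 20% in these data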;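 note: 0% = DMSO wells while the 100% control is not disclosed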
Target sequence (O14672 214-748 limits assumed): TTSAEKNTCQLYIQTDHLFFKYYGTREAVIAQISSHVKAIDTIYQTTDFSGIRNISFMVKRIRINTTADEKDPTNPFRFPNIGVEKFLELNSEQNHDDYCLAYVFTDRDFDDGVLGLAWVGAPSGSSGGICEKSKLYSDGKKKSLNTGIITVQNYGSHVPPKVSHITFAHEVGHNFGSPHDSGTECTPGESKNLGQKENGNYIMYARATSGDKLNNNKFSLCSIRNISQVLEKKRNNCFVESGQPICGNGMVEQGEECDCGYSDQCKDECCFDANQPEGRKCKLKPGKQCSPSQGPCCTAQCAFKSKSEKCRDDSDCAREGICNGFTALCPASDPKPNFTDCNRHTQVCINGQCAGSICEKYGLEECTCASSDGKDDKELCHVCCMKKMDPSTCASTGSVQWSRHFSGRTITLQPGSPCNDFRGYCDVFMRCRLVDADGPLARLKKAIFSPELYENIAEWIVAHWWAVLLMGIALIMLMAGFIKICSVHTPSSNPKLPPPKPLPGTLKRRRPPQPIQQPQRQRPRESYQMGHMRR
MPTP block – inhibitors of mitochondrial permeability transition pore; isolated mouse mitochondria, Ca2+ swelling absorbance, 30 min; inhibition, % at 10 µM; hit rate 1.4% among 360,000; AID 602449;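 active = inhibition of 50% or more, scaled per plate between neutral and stimulator controls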;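 note: 0% = DMSO wells given calcium and 100% = 1 mM EGTA wells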
ADAM17 inh – inhibits human ADAM17 | AID 720648 | inhibition, % at 6.95 µM | P78536 | recombinant ADAM17, EDANS/DABCYL FRET peptide cleavage | hit rate 0.83% among 370,000;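 active = inhibition above the mean of compounds lying between control limits plus 3 SD, set per campaign, cut at about 8.5% in these data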;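 note: 0% = DMSO-only wells as the low control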
rCAG binder-1 – r(CAG) repeat RNA binding | inhibition, % at 3 µM | hit rate 1.3% among 370,000 | TO-PRO-1 dye displacement fluorescence | AID 651821;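 active = inhibition above the plate cutoff, the mean of all test compounds on that plate plus 3 SD, cut at about 35% in these data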;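 note: 0% = DMSO alone and 100% = 100 µM mitoxantrone as full dye displacement; higher means more dye released from RNA so lower well fluorescence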
proKLK7 act – proKLK7 (human) activation, primary screen; purified proKLK7, EDANS-DABCYL substrate fluorescence; 100% is mature enzyme control, 0% vehicle; P49862; activation, % at 7 µM; hit rate 0.9% among 370,000;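 active = activation above the mean of all tested compounds plus 3 SD, computed per campaign excluding outliers beyond control limits, cut at about 13% in these data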
Pemphigus Ab inh – blocks pemphigus antibody binding to human desmoglein-3; DSG3-coupled beads, scFv-anti-DSG3-GFP binding, flow cytometry; hits give low values; binding (percent of control), % at 10 µM; hit rate 0.48% among 310,000; AID 588358;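 active = binding more than 3 SD below its plate's average and above zero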;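 note: hits lower antibody fragment binding to DSG3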
rCAG bind conf – r(CAG) RNA repeat binding, confirmation | shares compounds with rCAG binder-1 | TO-PRO-1 dye displacement fluorescence | inhibition, % at 3 µM | hit rate 70% among 4,300 | AID 652065;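 active = inhibition above a per-plate cutoff, the mean inhibition of sample wells plus 3 SD, cut at about 35% in these data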;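 note: loss of TO-PRO-1 fluorescence as compound displaces dye from 1x1 AA loop RNA; 0% = DMSO only wells and 100% = 100 µM mitoxantrone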
dCAG dye counter – DNA CAG dye complex inhibition counter-screen. shares compounds with rCAG binder-1. d(CAG) DNA oligo TO-PRO-1 dye displacement, fluorescence. inhibition, % at 3 µM. hit rate 94% among 4,300. AID 652068;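 active = inhibition above its plate's cutoff, the mean test-well inhibition plus 3 SD, cut at about 4.8% in these data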;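 note: 0% = DNA dye mix with DMSO and 100% = 100 µM mitoxantrone; hits displace the dye from DNA and so lower well fluorescence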
DNA CAG DR – DNA CAG dye complex inhibition, dose response counter-screen; hit rate 20% among 250; DNA CAG/GTC duplex TO-PRO-1 dye displacement fluorescence; IC50, µM; shares compounds with rCAG binder-1; in the data active = IC50 below about 10 µM
dCAG TOPRO ctr – DNA CAG dye complex inhibition, late stage dose response | shares compounds with rCAG binder-1 | d(CAG) DNA duplex TO-PRO-1 dye displacement, fluorescence | IC50, µM | hit rate 80% among 30 | AID 720649
rCAG binder-2 – r(CAG) repeat RNA binding, TO-PRO-1 displacement; shares compounds with rCAG binder-1; r(CAG) RNA TO-PRO-1 dye displacement, fluorescence; IC50, µM; hit rate 100% among 30; AID 720651
Active calls of the source: *; i = inactive; . = not tested or not shown. Sampled rows, rich in hits. Any-hit rate of the full collection: about 4.7%. Unless noted, the rule behind the calls is not given here.

SMILES | ADAM10 inh | MPTP block | ADAM17 inh | rCAG binder-1 | proKLK7 act | Pemphigus Ab inh | rCAG bind conf | dCAG dye counter | others
O=C1Nc2ccccc2C(O)(C(=O)NCc2ccco2)N1c1ccccc1 (centres undefined) | -9 | 0 | -6 | 1 | 1 | 99 | . | .
O=C(O)C(Cc1ccccc1)N1C(=O)/C(=C/c2ccccc2)SC1=S (centres undefined) | -5 | 2 | 1 | 53* | 0 | 85 | 56* | 20*
Cc1cc(C)c2nc(N3C(=O)C(O)=C(C(=O)c4ccco4)C3c3ccco3)sc2c1 (centres undefined) | 8 | 1 | -1 | 81* | -1 | 102 | 82* | 49*
CCCCN(CCCC)c1nc2ccccc2nc1NS(=O)(=O)c1ccc(NC(C)=O)cc1 | -9 | 8 | -2 | 4 | 0 | 96 | . | .
CCc1nnc(NS(=O)(=O)c2ccc(NC(=S)NC(=O)c3ccc(F)cc3)cc2)s1 | -2 | 1 | 0 | 64* | -1 | 95 | 52* | 19*
Cc1c(CC(=O)N[C@@H](C)C(=O)O)c(=O)oc2c(C)c3occ(-c4ccccc4)c3cc12 | -123 | 0 | -51 | 38* | 0 | 99 | 50* | 15*
Cc1ccc(S(=O)(=O)Oc2ccc(/C=C3\C(=N)N4N=C(S(C)(=O)=O)SC4=NC3=O)cc2)cc1 | -21 | 1 | -6 | 63* | 0 | 107 | 88* | 66*
Cc1cc(C(C)(C)C)cc(S(=O)(=O)Nc2ccc(O)c(C(=O)O)c2)c1C | 4 | 0 | 2 | 57* | 0 | 93 | 23 | 5.3*
Cc1cc(C)c(C)c(S(=O)(=O)N2C(=S)NC(=O)C2CC(C)C)c1C (centres undefined) | 1 | 0 | -2 | 41* | -1 | 98 | 31 | 8.0*
COc1cccc(OCc2cc(/C=N/Nc3ccc(C(=O)O)cc3)ccc2OC)c1 | -8 | 2 | -6 | 64* | -1 | 61* | 74* | 37*
CN(c1ccc(OCC(=O)Nc2cc(Cl)ccc2C(=O)O)cc1)S(=O)(=O)c1ccc(F)cc1 | 3 | 3 | -2 | 77* | 0 | . | 74* | 34* | DNA CAG DR=6.2*;dCAG TOPRO ctr=2.5*;rCAG binder-2=1.2*
COCCNc1ncnc2c1ncn2[C@H]1CN(Cc2ccc(-c3ccccc3)cc2)C[C@@H](CO)O1 | 5 | 0 | 0 | 2 | 2 | . | . | .
Cn1c(=NC(=O)c2ccccc2[N+](=O)[O-])sc2cccc(F)c21 | -5 | 2 | -2 | -4 | 0 | 103 | . | .
CCCC(=O)N1CCC[C@]2(CC[C@@H](CCC(=O)OCC)O2)C1 | 3 | . | 0 | -2 | 0 | . | . | .
COC(=O)C1=C(C)N(Cc2ccccc2C(F)(F)F)C(=NCc2ccccc2C(F)(F)F)NC1c1ccc(F)cc1 (centres undefined) | 1 | . | -1 | 2 | 0 | . | . | .
O=[N+]([O-])c1cc(/C=N/Nc2nc3ccccc3[nH]2)c(O)cc1O | 14 | . | 4 | 36* | -1 | . | 29 | 13*
CCCCC[C@H](C)N1C[C@H](COCc2ccccc2)Oc2cc(N3CCC[C@@H]3CO)ccc2S1(=O)=O | 9 | 0 | 6 | 6 | -1 | . | . | .
CCCc1cc(=O)oc2cc(C)c(CN3CCCC3)c(O)c12 | -4 | 7 | -1 | 37* | -1 | 89 | 24 | 12*
CCN(c1ccccc1)S(=O)(=O)c1cc(NC(=O)CSc2n[nH]c(=O)[nH]c2=O)ccc1Cl | -7 | 3 | -3 | 48* | 0 | 98 | 32 | 15*
COc1ccccc1C1C2=C(N=c3s/c(=C/c4cccc(OCC(=O)O)c4)c(=O)n31)c1ccccc1CC2 (centres undefined) | -7 | 4 | -4 | 59* | -1 | . | 78* | 43*
CCOC(=O)CCCCCC(=O)Nc1ccc2c(c1)C(=O)N([C@H](C)CO)C[C@@H](C)[C@H](CN(C)S(=O)(=O)c1cn(C)cn1)O2 | 4 | 0 | 0 | -7 | 0 | 104 | . | .
Cc1ccccc1N=C(NOCc1ccccc1)c1nonc1N | 17 | 2 | 0 | -2 | 0 | 106 | . | .
CCCc1cc(=O)[nH]c(SCC(=O)Nc2sc3c(c2C#N)CCC(C)C3)n1 (centres undefined) | 4 | 30 | -3 | 66* | 1 | 107 | 53* | 20*
COc1cccc2cc(C(=O)CS(=O)(=O)c3ccc(C)cc3)c(=O)oc12 | . | -1 | . | . | . | 93 | . | .
COc1ccccc1NC(=O)CCN1C(=O)/C(=C/c2cc(OC)c(OC)c(OC)c2)SC1=S | -5 | 1 | 1 | -1 | -1 | 98 | . | .
SMILES | ADAM10 inh | MPTP block | ADAM17 inh | rCAG binder-1 | proKLK7 act | Pemphigus Ab inh | rCAG bind conf | dCAG dye counter | others
COc1ccc2nc(N3C(=O)C(O)=C(C(=O)c4ccco4)C3c3ccccc3OC)sc2c1 (centres undefined) | -15 | 0 | 1 | 39* | 0 | 83 | 57* | 21*
O=C(NCCC(=O)N1CCN(S(=O)(=O)c2ccccc2F)CC1)Nc1ccccc1 | 0 | 0 | -4 | 0 | 0 | 86 | . | .
CCC1Nc2ncnc(N3CCN(c4ccccc4)CC3)c2N(Cc2ccc(Br)cc2)C1=O (centres undefined) | 11 | 2 | 1 | 1 | 0 | 99 | . | .
COc1ccc(OC)c(NC(=O)CSc2sc3c(O)cc(=O)[nH]c3c2C#N)c1 | -6 | -1 | -2 | 48* | -1 | 99 | 22 | 10*
Cc1coc2c1c(C)cc1oc(=O)c(CC(=O)N[C@@H](CC(C)C)C(=O)O)c(C)c12 | i | 0 | -264 | 21 | 11 | 96 | . | .
O=C(/C=C/c1cn(-c2ccccc2)nc1-c1ccccc1)Nc1ccc(C(=O)O)cc1 | 4 | 8 | -5 | 44* | 0 | 102 | 73* | 34* | DNA CAG DR=7.7*;dCAG TOPRO ctr=i;rCAG binder-2=6.8*
COc1ccccc1OCC(=O)Nc1cc(NC(=O)COc2ccccc2OC)cc(C(=O)O)c1 | 1 | 0 | 0 | 46* | 1 | 110 | 11 | 2
O=C1CS(=O)(=O)N(Cc2ccccc2F)c2ccc(Br)cc21 | 4 | 5 | 4 | 44* | 0 | 100 | 29 | 13*
C#CCNC(=O)C[C@@H]1C[C@@]2(C(=O)OC)CCCCC=C2N(Cc2ccco2)C1=O | 2 | 0 | -3 | 6 | 0 | . | . | .
